Values joined by “and” are separate entries in the source; they are usually repeats but may differ in a detail not shown here. Equal entries are not always repeated. Records with an inconclusive call do not appear. The source holds several records for some structures; these can differ, active in one and inactive in another. Active and inactive are the calls of the source. The call rests on the fitted dose curve; in most records, active means well fitted inhibition curve with a large enough effect in the repeat runs; inconclusive means weak or mixed curves; inactive means no such curve, though single readings can be large or run the other way.
What follows are compounds tested against Cytochrome P450 2C19 (Homo sapiens) (UniProt P33261) (assay: Cytochrome P450 Family 2 Subfamily C Member 19 (CYP2C19) small molecule antagonists: luciferase reporter qHTS assay (AID 1671197; further: nearly all actives have a fitted effect of over 65% in size)). Details: P450-Glo CYP2C19 enzyme, luciferin luminescence, 1 h; series mostly up to 115 µM; activity change, negative = inhibition: at the top concentration.
Method in brief: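 CYP2C19 P450-Glo, 1536-well qHTS. Cpd + enzyme/proluciferin substrate 10 min RT; + NADPH regen, 37C 1 h; stop with luciferin detection reagent, 20 min RT, luminescence (RLU). Pos ctrl ketoconazole.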
On the % scale 0 is the no-effect control and ±100 the full control effect; potency means the concentration at half of the fitted maximal effect.

Sequence of Cytochrome P450 2C19 (Homo sapiens) (P33261 whole entry, looked up): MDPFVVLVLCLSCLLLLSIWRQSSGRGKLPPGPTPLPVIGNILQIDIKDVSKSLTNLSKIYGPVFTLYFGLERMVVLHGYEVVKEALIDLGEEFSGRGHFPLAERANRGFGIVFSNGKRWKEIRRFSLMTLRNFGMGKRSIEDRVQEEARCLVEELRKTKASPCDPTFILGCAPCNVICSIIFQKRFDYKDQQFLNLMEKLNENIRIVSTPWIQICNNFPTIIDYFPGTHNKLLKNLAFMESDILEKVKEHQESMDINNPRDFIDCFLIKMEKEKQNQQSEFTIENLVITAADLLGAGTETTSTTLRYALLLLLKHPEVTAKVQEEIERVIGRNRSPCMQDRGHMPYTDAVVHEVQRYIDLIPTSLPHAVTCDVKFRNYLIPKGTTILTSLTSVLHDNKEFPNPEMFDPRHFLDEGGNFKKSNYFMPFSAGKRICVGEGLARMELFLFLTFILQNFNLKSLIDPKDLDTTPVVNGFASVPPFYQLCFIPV

Compound | Potency | activity change, negative = inhibition
Cc1ccc(C)c(C)c1 | inactive | 
NCCc1ccc(O)c(O)c1 | 71.2 µM (active) and inactive | 
CC1=C(CC(=O)O)c2cc(F)ccc2/C1=C\c1ccc(S(C)=O)cc1 (stereo not given) | 7.96 µM (active) and 8.71 µM (active) | 
O=C(O)c1cc(-c2ccccc2)nc2ccccc12 | 50.9 µM (active) and inactive | 
ClC1=C(Cl)C(Cl)(Cl)C(Cl)=C1Cl | inactive | 
OCC1CCCO1 (stereo not given) | 40.7 µM (active) and inactive | 
CC(C)(C)C1CCC(O)CC1 (stereo not given) | 32.2 µM (active) and inactive | 
CC(C)(CO)COC(=O)C(C)(C)CO | 8.94 µM (active) and 39.9 µM (active) | 
O=C1CCCCC1 | 74.6 µM (active) and inactive | 
CNC[C@H](O)[C@@H](O)[C@H](O)[C@H](O)CO |  | 6.9% (inactive)
CC1=C(/C=C/C(C)=C/C=C/C(C)=C/CO)C(C)(C)CCC1 | 50.9 µM (active) and 37.5 µM (active) | 
OCC#CCO | 57.2 µM (active) and inactive | 
Cc1cc(Cc2ccc(N)c(C)c2)ccc1N | 3.56 µM (active) and 5.03 µM (active) | 
CS(=O)(=O)c1ccc([C@@H](O)[C@@H](CO)NC(=O)C(Cl)Cl)cc1 | 28.6 µM (active) and 17.4 µM (active) | 
CCCCCCCCCCC=CC1CC(=O)OC1=O (stereo not given) | 45 µM (active) and inactive | 
S=c1nc[nH]c2nc[nH]c12 | 69.2 µM (active) and 30.9 µM (active) | 
CCCCCCCCCC(=O)O |  | -4.41% (inactive)

Compound | Potency | activity change, negative = inhibition
C=C(C)C(=O)OCC(CC)(COC(=O)C(=C)C)COC(=O)C(=C)C | 3.62 µM (active) and 3.49 µM (active) | 
C=C1CC[C@H](O)CC1=C/C=C1\CCC[C@]2(C)[C@@H]([C@H](C)/C=C/[C@H](C)C(C)C)CC[C@@H]12 | 35.3 µM (active) and 25.2 µM (active) | 
CCCCOCCO |  | 2.12% (inactive)
Oc1ccc(OCc2ccccc2)cc1 | 34.8 µM (active) and 8.71 µM (active) | 
CCCCOCCOCCOC(=O)CCCCC(=O)OCCOCCOCCCC | 22.5 µM (active) and 22.4 µM (active) | 
Cn1c([N+](=O)[O-])cnc1COC(N)=O | inactive | 
CCCCC(CC)COC(C)=O (stereo not given) | inactive | 
OC1CCCC1 | inactive | 
CC(C)Cc1ccccc1 | inactive | 
Cc1ccc(C(=O)O)o1 | inactive | 
CCC(C)C=O (stereo not given) | 39.9 µM (active) and inactive | 
O=C(c1cc(O)c(O)c(O)c1)c1ccc(O)c(O)c1O | 15.9 µM (active) and 31.7 µM (active) | 
CC1=CC[C@H]2C[C@@H]1C2(C)C | inactive | 
CCCCCCCCCCCCN | 4.02 µM (active) and 633 nM (active) and 2.56 µM (active) | 
C=C1C2CCC(C2)C1(C)C (stereo not given) | inactive | 
NC(=O)/N=N/C(N)=O | 3.18 µM (active) and 5.64 µM (active) | 

What follows are compounds tested against Cytochrome P450 2C9 (Homo sapiens) (UniProt P11712) (assay: Cytochrome P450 Family 2 Subfamily C Member 9 (CYP2C9) small molecule antagonists: luciferase reporter qHTS assay (AID 1671198; further: nearly all actives have a fitted effect of over 50% in size)). Details: P450-Glo CYP2C9 enzyme assay, luciferin luminescence; series mostly up to 115 µM; activity change, negative = inhibition: at the top concentration.
Method in brief: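 CYP2C9 activity was measured with a P450-Glo proluciferin substrate. Enzyme–substrate mix was held with compound for 10 min at room temperature, then NADPH regeneration solution was added for 1 h at 37C. Luciferin product was read as luminescence.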

Sequence of Cytochrome P450 2C9 (Homo sapiens) (P11712 whole entry, looked up): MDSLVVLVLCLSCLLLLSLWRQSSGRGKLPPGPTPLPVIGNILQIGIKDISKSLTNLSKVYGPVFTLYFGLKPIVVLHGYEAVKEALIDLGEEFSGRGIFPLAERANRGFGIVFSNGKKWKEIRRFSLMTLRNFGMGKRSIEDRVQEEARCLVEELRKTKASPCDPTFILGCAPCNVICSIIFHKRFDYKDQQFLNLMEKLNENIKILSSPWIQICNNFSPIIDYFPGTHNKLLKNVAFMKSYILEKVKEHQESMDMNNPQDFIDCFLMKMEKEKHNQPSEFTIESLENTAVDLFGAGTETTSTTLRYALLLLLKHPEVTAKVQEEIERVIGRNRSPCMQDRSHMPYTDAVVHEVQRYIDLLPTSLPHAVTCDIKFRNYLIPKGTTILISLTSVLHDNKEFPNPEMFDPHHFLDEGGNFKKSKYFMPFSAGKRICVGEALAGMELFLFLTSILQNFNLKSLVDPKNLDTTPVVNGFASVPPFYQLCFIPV

Compound | Potency | activity change, negative = inhibition
Cc1ccc(C)c(C)c1 | inactive | 
NCCc1ccc(O)c(O)c1 |  | 25.8% [at 53 µM] (inactive)
CC1=C(CC(=O)O)c2cc(F)ccc2/C1=C\c1ccc(S(C)=O)cc1 (stereo not given) | 50.2 µM (active) and inactive | 
O=C(O)c1cc(-c2ccccc2)nc2ccccc12 | 43.9 µM (active) | 
CC(C)(C)C1CCC(O)CC1 (stereo not given) |  | -17.8% (inactive)
O=C1CCCCC1 |  | 2.42% (inactive)
CC1=C(/C=C/C(C)=C/C=C/C(C)=C/CO)C(C)(C)CCC1 | 64.1 µM (active) and 37.5 µM (active) | 
OCC#CCO |  | -12.4% (inactive)
Cc1cc(Cc2ccc(N)c(C)c2)ccc1N | 6.33 µM (active) and 25.2 µM (active) | 
CS(=O)(=O)c1ccc([C@@H](O)[C@@H](CO)NC(=O)C(Cl)Cl)cc1 | inactive | 
CCCCCCCCCCC=CC1CC(=O)OC1=O (stereo not given) | 71.4 µM (active) and 39.9 µM (active) | 
S=c1nc[nH]c2nc[nH]c12 | 34.7 µM (active) | 
CCCCCCCCCC(=O)O | 74.8 µM (active) | 
C=C(C)C(=O)OCC(CC)(COC(=O)C(=C)C)COC(=O)C(=C)C | 14.4 µM (active) and 15.6 µM (active) | 
CCCCOCCO |  | -17% (inactive)
CCCCOCCOCCOC(=O)CCCCC(=O)OCCOCCOCCCC | 11.3 µM (active) and 17.8 µM (active) | 
Cn1c([N+](=O)[O-])cnc1COC(N)=O | inactive | 
CCCCC(CC)COC(C)=O (stereo not given) | inactive | 
OC1CCCC1 | inactive | 
CC(C)Cc1ccccc1 | inactive | 
Cc1ccc(C(=O)O)o1 | inactive | 
CCC(C)C=O (stereo not given) | inactive | 
O=C(c1cc(O)c(O)c(O)c1)c1ccc(O)c(O)c1O | 3.16 µM (active) and 50.2 µM (active) and inactive | 
CC1=CC[C@H]2C[C@@H]1C2(C)C | inactive | 
CCCCCCCCCCCCN | 22.6 µM (active) and 6.33 µM (active) and 32.2 µM (active) | 
C=C1C2CCC(C2)C1(C)C (stereo not given) | inactive | 
NC(=O)/N=N/C(N)=O | 4 µM (active) and 3.99 µM (active) | 
